# Screening results from PubChem.
# SMN2 splice enh: qHTS Assay for Enhancers of SMN2 Splice Variant Expression; HEK293 SMN2-luciferase splicing reporter, luminescence, 30-36 h; Potency, µM (titrated, usually from 46.1 µM), for inactives: at the highest dose activity change, positive = activation, most hits filed as activators; hit rate 2.8% among 210,000; further: % of control where 0% means no effect; nearly all actives have a fitted effect of over 55% in size
#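 HEK293 cells carry an SMN2 […]–luciferase reporter in which exon 7 inclusion puts luciferase in frame. Cells were plated 10-12 h before compound addition, then incubated 30-36 h at 37C. ONE-Glo luminescence was read; sodium butyrate at 4.5 mM final served as control.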
# FLuc counter: qHTS profiling assay for firefly luciferase inhibitor/activator using purifed enzyme and Km concentrations of substrates (counterscreen for miR-21 project); Luciferin 4-monooxygenase (Photinus pyralis), P08659; purified FLuc, Km substrates, luminescence inhibition; Potency, µM (highest dose often 57.5 µM), for inactives: at the highest dose activity change, negative = inhibition, usual class: inhibitors; hit rate 6.9% among 360,000;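 further: plate controls were vehicle for no effect and reference inhibitor for full effect; nearly all actives have a fitted effect of over 55% in size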
# Target sequence (P08659 whole entry, looked up): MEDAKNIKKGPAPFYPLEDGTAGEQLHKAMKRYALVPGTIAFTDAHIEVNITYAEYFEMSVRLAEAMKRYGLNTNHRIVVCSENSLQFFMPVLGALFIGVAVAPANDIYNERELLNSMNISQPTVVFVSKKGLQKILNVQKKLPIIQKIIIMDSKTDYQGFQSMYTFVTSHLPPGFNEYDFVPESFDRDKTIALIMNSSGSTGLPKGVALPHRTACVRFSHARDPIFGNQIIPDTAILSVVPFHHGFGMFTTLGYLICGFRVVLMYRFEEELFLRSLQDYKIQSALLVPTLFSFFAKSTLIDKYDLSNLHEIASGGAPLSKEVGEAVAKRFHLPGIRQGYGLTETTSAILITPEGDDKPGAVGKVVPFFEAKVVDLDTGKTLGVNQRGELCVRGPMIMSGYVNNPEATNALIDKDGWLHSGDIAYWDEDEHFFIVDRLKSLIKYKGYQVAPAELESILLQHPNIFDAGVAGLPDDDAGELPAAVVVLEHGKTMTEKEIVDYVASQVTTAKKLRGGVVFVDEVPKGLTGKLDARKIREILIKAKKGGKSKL
#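 Purified P. pyralis luciferase, 10 nM final, with Km-level 10 uM D-luciferin and 10 uM ATP in 50 mM Tris acetate pH 7.5, 10 mM Mg acetate, 0.01% Tween-20, 0.05% BSA; 6-point qHTS titration about 60 µM downward; luminescence read.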
# ELG1 genotox: qHTS screen for small molecules that induce genotoxicity in human embryonic kidney (HEK293T) cells expressing luciferase-tagged ELG1; HEK293T ELG1-luciferase reporter, luminescence, 16 h; Potency, µM (top dose mostly 46 µM), for inactives: at the top dose activity change, positive = activation, hits mostly activators; hit rate 1.3% among 330,000; further: % of control where 0% means no effect; nearly all actives have a fitted effect of over 60% in size
#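 Quantitative HTS format in 1536-well plates. HEK293T ELG1-luciferase reporter cells receive test compound and are incubated 16 hr at 37 °C, 5% CO2; ONE-Glo added, 30 min room temperature, then luminescence read.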
# Rab9 prom act: qHTS Assay for Rab9 Promoter Activators; hit rate 2.8% among 320,000; Huh7 Rab9 promoter-luciferase reporter, luminescence, 24 h; Potency, µM (top dose mostly 9.22 µM), inactives show at the highest dose activation, negative = inhibition, most hits filed as activators; further: % of control where 0% means no effect; nearly all actives have a fitted effect of over 60% in size
#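 Quantitative HTS format; Huh7 Rab9-luciferase reporter cells (1500/well) receive compound 2 h post-plating, incubate 24 h at 37 °C, then get luciferase reagent for 10 min before luminescence reading.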
# Luc counter: Counterscreen for Luciferase (Kinase-Glo TM) Inhibition; AID 1379, 2008; Kinase-Glo luciferase, ATP luminescence, 8 min; Luciferin 4-monooxygenase (Photuris pensylvanica), Q27757; Potency, µM (highest dose often 38.3 µM), inactives show at the highest dose activity change, negative = inhibition, hits mostly inhibitors; hit rate 0.28% among 200,000; further: on the % scale 0 is the no-effect control and ±100 the full control effect; nearly all actives have a fitted effect of over 60% in size
#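 Light output from Kinase-Glo luciferase with luciferin and 10 uM ATP in 50 mM imidazole pH 7.2, KCl, MgCl2, Tween 20, BSA; compound pin-delivered, 8-min ambient incubation, then luminescence read.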
# NPC1 prom act: qHTS Assay for NPC1 Promoter Activators. Huh7 NPC1 promoter luciferase reporter, 24 h. Potency, µM (highest dose often 9.22 µM), for inactives: at the highest dose activation, most hits filed as activators. hit rate 2.4% among 320,000; further: % of control where 0% means no effect; nearly all actives have a fitted effect of over 60% in size
#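 Quantitative HTS used a cell-based reporter: Huh7 cells stably bearing the NPC1 promoter upstream of luciferase were treated with compounds for 24 h, and promoter activation was read as luminescence.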
# Numbers without * were called inactive; ? = inconclusive; · = no result shown; [ ] = remark or other dose. Compounds with a hit are over-represented: about 7.5% of the library has one in this group of screens. The call rests on the fitted dose curve; in most records, active means well fitted curve in the direction sought with a large enough effect; inconclusive means small, poorly fitted or top-dose-only effect, or another doubt; inactive means no such curve, though single readings can be large; an effect the other way counts as inactive or inconclusive. Potency means the concentration at half of the fitted maximal effect.
SMILES,SMN2 splice enh,FLuc counter,ELG1 genotox,Rab9 prom act,Luc counter,NPC1 prom act
Cc1cc(N2CCCCC2)ccc1C=C1C(=O)N(C)C(=S)N(C)C1=O,-54%,?,2%,-5%,-9%,-5%
Cc1ccc2nc3c(cc2c1)CC1(C(=O)N(C)C(=O)N(C)C1=O)C1CCCCN31 (stereo unspecified),?,5.4µM*,?,27%,-2%,?
OCCNc1c2c(nc3ccccc13)CCCC2,-17%,3%,-4%,-10%,2%,-1%
O=C(CSc1nnc(NC(=O)c2ccccc2[N+](=O)[O-])s1)NCc1ccco1,·,13µM*,13%,19%,·,2%
CCc1cc2c(=O)n(C(C)C(=O)OC3CCCCC3)cnc2s1 (stereo unspecified),11µM*,15µM*,9.2µM*,?,3%,?
O=C1NC(=O)C(=Cc2ccc(-c3ccc(S(=O)(=O)N4CCOCC4)cc3)o2)C(=O)N1,·,?,11%,2%,·,-1%
O=c1oc2ccccc2n1CCCOc1ccccc1,11µM*,19µM*,18µM*,?,5%,29%
COc1ccccc1OCCCn1cc(C(=O)c2ccco2)c2ccccc21,-52%,17µM*,-18%,29%,8%,?
O=c1c2ccccc2nc(-c2ccccc2)n1-c1ccccc1,·,7%,-8%,-1%,·,-3%
CCCCN1CC(O)=C(c2nc3ccccc3s2)C1=N,5%,?,11%,?,-2%,?
C/C(=N\NC(=O)c1ccccc1O)c1c(O)n(C2CCCCC2)c(=O)[nH]c1=O,·,27µM*,5%,-1%,·,2%
CN(C(=O)Oc1ccc(Cl)c2cccnc12)c1ccccc1,-16%,-8%,-3%,-1%,-5%,-2%
COc1ccc(NC(=O)CCCn2c(=O)oc3ccccc32)cc1Cl,?,12µM*,?,?,0%,?
COc1cccc(OCc2cc(C(=O)N3C[C@H]4C[C@@H](C3)c3cccc(=O)n3C4)no2)c1,·,17µM*,18µM*,4µM*,·,3.2µM*
O=C(O)C(C(=O)O)P(=S)(S)c1ccccc1 (stereo unspecified),1%[9.22 µM],·,·,·,-1%[7.66 µM],·
COc1ccc(CCNc2nc3c(c(=O)n(C)c(=O)n3C)n2Cc2ccc(F)cc2)cc1OC,-31%,-1%,·,·,·,·
O=C(c1ccccc1)[C@H]1[C@H](c2ccccc2[N+](=O)[O-])N1C1CCCCC1 (stereo partly specified),1%[9.22 µM],·,·,·,-3%[7.66 µM],·
O=C(O)[C@H]1[O][Sb][O][C@@H](C(=O)O)C1O (stereo partly specified),-5%[9.22 µM],·,·,·,-10%[7.66 µM],·
N[C@@H](Cc1ccccc1)P(=O)(O)O,-1%[9.22 µM],·,·,·,-1%[7.66 µM],·
ClC(Cl)(Cl)C(Cl)(Cl)Cl,21%,·,·,·,·,·
COc1ccc(CN2C(=O)NC(=O)/C(=C/c3ccc([N+](=O)[O-])o3)C2=O)cc1,-23%,19µM*,5%,0%,-14%,-5%
CCSCC[C@H](N)C(=O)O,-2%[9.22 µM],·,·,·,-2%[7.66 µM],·
O=C1NC(=O)C(=Cc2ccc(-c3ccc(F)cc3O)o2)C(=O)N1,·,13µM*,1%,-2%,·,-2%
O=C(Cc1c(O)c2ccccc2oc1=O)c1ccc(F)cc1,·,3µM*,11%,?,·,?
Cc1ccc(Cn2cccc(C(=O)Nc3ccc4c(c3)OCO4)c2=O)cc1,·,-17%,·,·,·,·
SMILES,SMN2 splice enh,FLuc counter,ELG1 genotox,Rab9 prom act,Luc counter,NPC1 prom act
CCC(Oc1cc(Cl)ccc1Cl)C(=O)N1CCC2(CC1)OCCO2 (stereo unspecified),·,11µM*,?,1.8µM*,·,0.89µM*
COC(=O)c1ccc(NC(=O)CSc2nc3ccc(N4C(=O)C5C6C=CC(C6)C5C4=O)cc3s2)cc1 (stereo unspecified),-104%,13µM*,-13%,-8%,5%,-4%
O=C(/C=C/c1c[nH]c2ccccc12)c1c(O)n(CCc2ccccc2)c(=O)[nH]c1=O,·,13µM*,0%,-3%,·,-1%
O=C(C1CC(c2ccc(Cl)c(Cl)c2)=NO1)N1CCC2(CC1)OCCO2 (stereo unspecified),13µM*,15µM*,7.3µM*,2µM*,-3%,2.2µM*
N#CC(c1cccnc1)N1CCOCC1 (stereo unspecified),·,0%,-1%,2%,·,-3%
Nc1ccc([N+](=O)[O-])cc1N,13%,·,·,·,·,·
CN1C(=O)/C(=C/c2ccc(Cl)s2)C(=O)NC1=S,·,?,17%,6%,·,0%
O=c1[nH]cnc2[nH]cc(CN3CCCCC3)c12,-8%[9.22 µM],·,·,·,-2%[7.66 µM],·
CN(C)c1ccc(/C=C/[N+](=O)[O-])cc1,11µM*,?,?,4%,-7%,2%
Cc1ccc(NC(=O)c2cc(S(=O)(=O)N3CCOCC3)c(Cl)cc2Cl)cc1,-46%,-8%,·,·,·,·
c1ccc(-c2nc(N3CCOCC3)s[n+]2-c2ccccc2)cc1,12%,7.6µM*,13%,-1%,-2%,2%
CN(C)C(=O)Oc1ccc2ccccc2c1Cl,-24%,?,?,15%,-1%,14%
Cc1cc(/C=C2\C(=O)NC(=O)N(Cc3ccco3)C2=O)c(C)n1-c1ccc(C(=O)O)cc1,·,-2%,5%,4%,·,-3%
COc1ccc(OC)c(N2C(=O)NC(=O)/C(=C/c3ccc([N+](=O)[O-])s3)C2=O)c1,?,17µM*,-9%,-9%,?,-4%
CN(C)c1ccc2c(c1)N=C(c1ccco1)OP2(=S)N1CCOCC1 (stereo unspecified),18%,15µM*,?,26%,-7%,5%
CCc1ccc(NC(=O)c2cccn(Cc3cccc([N+](=O)[O-])c3)c2=O)cc1,·,9.5µM*,·,·,·,·
CN(C)C(=O)Oc1ccc(OC(=O)c2ccccc2)cc1,5%,6.7µM*,?,-2%,?,-4%
Cc1ccc(Cn2nc(C(=O)Nc3ccc(Br)cc3)cc2C)cc1,·,9.5µM*,21µM*,-11%,·,-13%
CNC(=O)COC(=O)c1ccc(-c2nc3ccccc3s2)s1,16µM*,1.1µM*,3.7µM*,20%,-23%,?
C=CC(C)(C)c1c2c(c(O)c3c(=O)c4ccc(O)c(O)c4oc13)C=CC(C)(C)O2,-92%,·,·,·,1%,·
Cc1onc(-c2ccccc2)c1C(=O)NC1C(=O)N2C(C(=O)O)C(C)(C)S[C@@H]12 (stereo partly specified),6%,·,·,·,0%,·
Cc1cnn(-c2cc(Oc3ccccc3)ncn2)c1,·,17µM*,1.5µM*,?,·,?
COc1cccc(-n2nc(C(=O)N3CCC4(CC3)OCCO4)c3ccccc3c2=O)c1,12%,-1%,-6%,-3%,6%,0%
NNc1nncn1N,-14%[9.22 µM],·,·,·,0%[7.66 µM],·
